Assay results published in ChEMBL document CHEMBL3988442, “University of Dundee, Small-Polar-MMV Screening Library” (2021).
The whole screen tested about 38,000 compounds, of which about 1,200 (3.2%) showed an effect of 50% or more. The median lay at about -58%. The entries come from a sample that favours strong results as a whole.

Test system: Plasmodium falciparum
Experiment: Calibr Malaria Delayed Death Assay SOP
Type: functional, organism-based
Design: scale not given: in the data most compounds retested in dose-response had high values
Settings: concentration 4.99e-06 (unit not given; other assays of the set use mol/L)

Row | SMILES | Percent Effect [%]
1 | COCCO[C@H]1CCN(Cc2cccnc2)[C@H]1Cc1cccnc1.O=C(O)C(F)(F)F.O=C(O)C(F)(F)F.O=C(O)C(F)(F)F | 3.1
2 | O=C(NCc1cccs1)[C@@H]1CC[C@@H]2[C@@H](CCN2C2CCOCC2)O1.O=C(O)C(F)(F)F | -51.06
3 | O=C(c1ccco1)N1CCC2(CCCN(c3ncc(F)cn3)C2)C1 (stereo unspecified) | -116
4 | CCn1c(C)cc(C(=O)N2CCC(Nc3ccc(C)nn3)CC2)c1C | -49.09
5 | CCN(CC1CCCN(CCc2cccc(OC)c2)C1)C(=O)CO (stereo unspecified) | 28.13
6 | CCOc1ccc2[nH]c3c(N(C)CC4OCCO4)ncnc3c2c1 | -160.2
7 | CN(Cc1ccco1)[C@@H]1CN(Cc2ccccn2)C[C@@H]2CCCO[C@@H]21.O=C(O)C(F)(F)F.O=C(O)C(F)(F)F.O=C(O)C(F)(F)F | 29.58
8 | CCC(CO)N(C/C(C)=C/c1ccco1)Cc1ccco1 (stereo unspecified) | -44.13
9 | Cc1cc(C[C@@H]2CCC[C@H]2NCc2ccc(C(F)(F)F)cc2)on1.O=C(O)CC(O)(CC(=O)O)C(=O)O | -14.83
10 | FC1(F)CCNCC12CCN(c1ncccn1)C2 (stereo unspecified) | 17.29
11 | c1ccc(OCCNC2CCN(c3ncccn3)CC2)cc1 | -18.18
12 | CCN1CCCC(O)(CNCc2ccc3c(c2)OCO3)C1 (stereo unspecified) | 14.07
13 | CN1CCN(C)C2(CCN(Cc3ccc(C4CCCCO4)o3)CC2)C1 (stereo unspecified) | -149.2
14 | Cc1ccc(-n2ncc(C(=O)N(C)C3CCN(C)CC3)c2N)cc1C | -13.94
15 | CCc1ccsc1C(=O)NC(C#N)CC(C)C (stereo unspecified) | -81.49
16 | Cc1ccccc1CNCC(O)c1ccc(OC(C)C)cc1 (stereo unspecified) | 92.11
17 | CNC1CCN(C2CCN(c3ccc(-c4ccco4)cc3)CC2)CC1 | 85.81
18 | CCN(CC)CCn1cnc(-c2ccccc2)c1-c1ncc[nH]1 | -50.85
19 | Cc1c(C)n(CC(O)CN2CCC(C)CC2)c2c(Cl)cccc12 (stereo unspecified) | 82.43
20 | CCN1CCO[C@@H]2CN(S(=O)(=O)c3cccs3)CC[C@@H]2C1.O=C(O)C(F)(F)F | 37.95
21 | Cc1cc(N2CCCN(CCc3ccccc3)CC2)ccn1 | 86.4
22 | COCc1noc(Cn2c(C3CC3)nc3ccccc32)n1 | -91.38

Row | SMILES | Percent Effect [%]
23 | CCC(CO)NC(=O)NCc1cc(C#N)ccc1F (stereo unspecified) | -31.58
24 | Cc1cnn(CCNCc2nccn2CC(F)(F)F)c1 | 12.08
25 | CC(NC(=O)NCC1(c2ccc(Cl)cc2)CC1)c1nncn1C (stereo unspecified) | -41.57
26 | COc1cccc(OC2CN(C(=O)c3c(C)noc3C)C2)c1 | -22.85
27 | Cc1cc(NC(=O)C(C#N)Cc2cnn(C)c2C)no1 (stereo unspecified) | -0.6706
28 | Cc1ccsc1C(Cc1ccccc1)NC(=O)CSCC(N)=O (stereo unspecified) | -15.45
29 | Cc1nnc2ccc(OCCNS(=O)(=O)c3cccs3)nn12 | -74.14
30 | O=C(NCCCNC(=O)c1ccccc1)Nc1ccc(F)cc1F | -135.1
31 | Cc1c(F)cc(C(=O)O)cc1S(=O)(=O)Nc1ccc(F)c(C#N)c1 | -35.67
32 | Cc1cc(N(Cc2cccs2)C2CC2)n2nc(C(F)(F)F)nc2n1 | 65.64
33 | COc1ccc(-n2cc(CNC(=O)c3cscn3)nn2)cc1 | -125.4
34 | COc1cc2nc(NCc3ccc(C)nc3)nc(N)c2cc1OC | 90.21
35 | CC1c2ncc(CN3CCN(C)CC3)n2CCN1Cc1cnn(C)c1.O=C(O)C(F)(F)F.O=C(O)C(F)(F)F.O=C(O)C(F)(F)F (stereo unspecified) | -76
36 | Cc1cccc(C(C)NCC2CCS(=O)(=O)CC2)c1 (stereo unspecified) | 7.654
37 | Cc1ccc(NC(=O)CN2CCC(OCC3CCCO3)CC2)c(C)c1 (stereo unspecified) | -25
38 | CCc1ccc(NC(=O)N2C[C@H]3C[C@H](C(=O)NC(C)C)[C@@H](C2)O3)cc1 | 25.32
39 | CN(Cc1ccncc1)CC1CCCN(CCc2ccc(Cl)cc2)C1 (stereo unspecified) | -30.31
40 | COCC1CN(C(=O)Cc2cccs2)Cc2nnn(CC3CC3)c21 (stereo unspecified) | -20.67
41 | CC(=O)N1CCN(c2nc(C(F)(F)F)nc3sc(C)c(C)c23)CC1 | -31.05
42 | Cc1cccc(N2CCN(CCS(=O)(=O)c3ccc(Br)cc3)CC2)c1C | -66.5
43 | CC(=O)N1CCOC2(CCCN(C(=O)c3ccc(Cl)cc3)C2)C1 (stereo unspecified) | -118.1
44 | CCn1cc(CN2CCN(C(=O)c3cc(C)c(C)s3)CC2)c(C)n1 | -80.19

Row | SMILES | Percent Effect [%]
45 | CN(C)Cc1ccccc1CN(C)c1ncnc2[nH]ccc12 | 27.74
46 | c1ccc(CO[C@H]2CO[C@@]3(CCCN(Cc4ccncc4)C3)C2)nc1 | -35.86
47 | Cc1nc(C)n(CC2CCCN(Cc3nc(-c4ccco4)no3)C2)n1 (stereo unspecified) | -26.23
48 | NC(=O)c1ccc(N2CCCCC2)c(NC(=O)c2cc(Br)ccc2Cl)c1 | -37.22
49 | CCCN(CCC)C(=O)c1cnn(C)c1C | -133.3
50 | Cc1ccnc(NC(=O)CCNC(=O)c2ccccc2Cl)c1 | -154.4
51 | CC(C)(O)CN1CCN(C(=O)c2cccn2Cc2ccccc2)CC1 | -70.89
52 | O=C(Nc1ccncc1)NC1CCN(c2ccccc2OC(F)F)C1 (stereo unspecified) | 64.77
53 | CN(Cc1cc2cc(F)ccc2[nH]1)C(=O)C1CC(=O)N(C2CCCC2)C1 (stereo unspecified) | 12.79
54 | Cn1cc(NC(=O)CNC(=O)N2CCN(c3cccc(Cl)c3)CC2)cn1 | -19.66
55 | O=C(CCc1nc2ccccc2[nH]1)Nc1ccc2c(c1)OCC(=O)N2 | -185.4
56 | CC(C)NC(=O)CC1COC2(CCN(Cc3cccs3)CC2)C1.O=C(O)C(F)(F)F (stereo unspecified) | -6.903
57 | CCCc1nnsc1C(=O)NCC(O)c1ccc(SC)cc1 (stereo unspecified) | -63.08
58 | CCOc1ncccc1CNC(=O)c1cc(C)on1 | -34.12
59 | O=C(CC1CCCO1)NCCCC(=O)Nc1ccc(Cl)cc1 (stereo unspecified) | -29.37
60 | CN1CCC(CCNC(=O)N2CCN(Cc3ccon3)CC2)CC1 | -51.38
61 | NC(=O)c1ccc(N2CCCCC2)c(NC(=O)c2cc(Br)ccc2F)c1 | -77.22
62 | CC(=O)c1c(O)n(C)c2ccc(F)cc12 | -135.9
63 | COCCCN(CCOC)C(=O)Nc1ccc(Br)cc1 | -39.78
64 | CC(C)NC(=O)N1CCC2(CC(=O)N(c3cccc(F)c3)C2)C1 (stereo unspecified) | -10.77
65 | CC(C)CC(C)NCc1cccnc1N1CCN(c2ccccn2)CC1 (stereo unspecified) | 55.01
66 | CC(C)N(CCCNC(=O)C1CCOCC1)S(C)(=O)=O | -53.5
